This passage reports z-score and composite z-score results from PubChem BioAssay.

Active and inactive are the calls of the source. Unless noted, how the calls were made is not given here.

Assay [1] is described as follows: compound effects on lung adenocarcinoma cell viability – A549, calcein-AM fluorescence, 48 h, basal, profiling panel (AID 1162). Further: test concentration not given here. To be noted: higher = more signal.
Assay [2] can be described thus: compound effects on differentiated 3T3-L1 adipocyte viability – cell-based, 3T3-L1 adipocytes, calcein-AM fluorescence, 48 h, basal, profiling panel (AID 1163). Further: test concentration not given here. To be noted: 3T3-L1 adipocytes viability, higher = more signal.
Assay [3] in a line: compound effects on hepatocellular carcinoma cell viability – HepG2, calcein-AM fluorescence, 48 h, basal, profiling panel (AID 1164). Further: test concentration not given here. To be noted: higher = more signal.
The nature of assay [4]: compound effects on multiple myeloma cell viability – MM1S, calcein-AM fluorescence, 48 h, basal, profiling panel (AID 1165). Further: test concentration not given here. The conditions noted are these: higher = more signal.
A short description of assay [5]: calcein-AM signal in unstimulated myeloma cells – cell-based, calcein-AM fluorescence, 48 h, PK04 Diversity Set, profiling panel (AID 1166).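 Further: cells grown under basal conditions without added stimulus; test concentration not given here.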 The conditions noted are these: RPMI8226 myeloma viability, higher = more signal.
Assay [6] in a line: JC-1 mitochondrial signal, unstimulated HepG2 cells – cell-based, JC-1 fluorescence, 24 h, 100 nL compound, profiling panel (AID 1167). Further: test concentration not given here. The conditions noted are these: HepG2 mitochondrial potential, higher = more signal.
Assay [7] is described as follows: JC-1 mitochondrial signal, unstimulated adipocytes – cell-based, JC-1 fluorescence, 3T3-L1 adipocytes, 24 h, 100 nL compound, profiling panel (AID 1168). Further: test concentration not given here. The conditions noted are these: JC-1 mitochondrial fluorescence, higher = more signal, called active from +8 up or from −8 down.
Assay [8] is described as follows: JC-1 mitochondrial signal, unstimulated myeloma cells – cell-based, JC-1 fluorescence, RPMI8226, 24 h, 100 nL compound, profiling panel (AID 1169). Further: test concentration not given here. The conditions noted are these: JC-1 mitochondrial potential fluorescence, higher = more signal.
A short description of assay [9]: JC-1 mitochondrial signal, unstimulated MM1S myeloma – cell-based, JC-1 fluorescence, 24 h, 100 nL compound, profiling panel (AID 1170). Further: test concentration not given here. To be noted: MM1S mitochondrial potential, higher = more signal.
Assay [10] can be described thus: resazurin metabolic signal in A549 cells – cell-based, resazurin fluorescence, 24 h, PK04 Diversity Set, profiling panel (AID 1171). Further: test concentration not given here. The conditions noted are these: A549 viability, higher = more signal, called active from +8 up or from −8 down. (The colour change of resazurin is a common sign of viable cells or microbes.)
Assay [11] in a line: resazurin metabolic signal in HepG2 cells – cell-based, resazurin fluorescence, 24 h, PK04 Diversity Set, profiling panel (AID 1172). Further: test concentration not given here. The conditions noted are these: HepG2 viability, higher = more signal.
A short description of assay [12]: budding yeast growth changes without added modifier – OD600, strain BY4716, 24 h, basal condition, primary screen (AID 1173). To be noted: S. cerevisiae BY4716 growth, OD600, 24 h; higher = more signal, called active from +8 up or from −8 down.
Assay [13] in a line: viability profiling in MM1S myeloma cells – cell-based, resazurin fluorescence, basal, 24 h, PK04 Diversity Set, profiling panel (AID 1174). Further: test concentration not given here. To be noted: higher = more signal, called active from +8 up or from −8 down.
In assay [14] the target is Dihydroorotate dehydrogenase (quinone), mitochondrial (Plasmodium falciparum (isolate 3D7)) (UniProt Q08210). Kind of assay: inhibition of P. falciparum DHODH – biochemical, C-terminal His tag, absorbance 600 nm, primary screen (AID 1175).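 Further: recombinant parasite enzyme with a five histidine tag at its C terminus; test concentration not given here.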 To be noted: PfDHODH enzyme, DCIP absorbance 600 nm; higher = more signal, called active from +8 up or from −8 down.
Assay [15] in a line: inhibition of PAO1 biofilm formation – strain PAO1, LB-PBS medium, absorbance 600 nm, primary screen (AID 1176). Further: test concentration not given here. To be noted: P. aeruginosa PAO1 growth/biofilm, A600, 12 h; higher = more signal.
Assay [16] is described as follows: growth modulation of vineyard yeast isolate – strain RM11-1a, OD600, basal, 24 h, primary screen (AID 1177).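 Further: cultures grown under basal conditions with no added stressor; test concentration not given here.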 The conditions noted are these: S. cerevisiae RM11-1a growth, OD600, 24 h; higher = more signal, called active from +8 up or from −8 down.
A short description of assay [17]: growth of efflux-deficient E. coli DRC39 – strain DRC39, OD650, 24 h, E. coli filamentation inducers, primary screen (AID 1178).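 Further: growth measured as culture turbidity by optical density at 650 nm; test concentration not given here.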 To be noted: E. coli DRC39 acrAB, higher = more signal, called active from +8 up or from −8 down.
Assay [18] can be described thus: growth of efflux-deficient E. coli DRC39 – strain DRC39, OD650, 48 h, E. coli filamentation inducers, primary screen (AID 1179).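 Further: screen aims at cell division blockers that make cells filament.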 To be noted: E. coli DRC39 delta-acrAB growth, higher = more signal, called active from +8 up or from −8 down.
The nature of assay [19]: viability profiling in RPMI8226 myeloma cells – cell-based, resazurin fluorescence, basal, 24 h, PK04 Diversity Set, profiling panel (AID 1180).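 Further: RPMI8826 multiple myeloma cell line at 5000 cells per well; test concentration not given here.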 The conditions noted are these: higher = more signal.
In assay [20] the target is E3 ubiquitin-protein ligase XIAP (Homo sapiens) (UniProt P98170). The experiment in a line: small molecules binding XIAP protein – biophysical, small-molecule microarray, fluorescence 635 nm, primary screen (AID 1181).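 Further: score merges 667 nm emission and signal to noise over triplicate slides.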 To be noted: higher = more signal.
Sequence of E3 ubiquitin-protein ligase XIAP (Homo sapiens) (P98170 whole entry, looked up): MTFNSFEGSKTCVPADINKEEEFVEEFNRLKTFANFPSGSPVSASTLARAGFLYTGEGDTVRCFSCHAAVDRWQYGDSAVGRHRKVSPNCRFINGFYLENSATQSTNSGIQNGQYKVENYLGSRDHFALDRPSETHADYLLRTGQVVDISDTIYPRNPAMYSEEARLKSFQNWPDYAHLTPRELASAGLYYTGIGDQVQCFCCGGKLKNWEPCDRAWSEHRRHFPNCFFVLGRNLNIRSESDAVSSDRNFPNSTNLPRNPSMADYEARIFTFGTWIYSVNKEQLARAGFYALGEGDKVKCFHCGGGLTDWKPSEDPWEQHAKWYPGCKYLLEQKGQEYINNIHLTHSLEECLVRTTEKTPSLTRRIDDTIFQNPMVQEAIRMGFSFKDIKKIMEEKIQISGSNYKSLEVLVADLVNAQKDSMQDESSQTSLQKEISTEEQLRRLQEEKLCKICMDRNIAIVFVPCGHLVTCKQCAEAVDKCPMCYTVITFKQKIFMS

Sequence of Dihydroorotate dehydrogenase (quinone), mitochondrial (Plasmodium falciparum (isolate 3D7)) (Q08210 whole entry, looked up): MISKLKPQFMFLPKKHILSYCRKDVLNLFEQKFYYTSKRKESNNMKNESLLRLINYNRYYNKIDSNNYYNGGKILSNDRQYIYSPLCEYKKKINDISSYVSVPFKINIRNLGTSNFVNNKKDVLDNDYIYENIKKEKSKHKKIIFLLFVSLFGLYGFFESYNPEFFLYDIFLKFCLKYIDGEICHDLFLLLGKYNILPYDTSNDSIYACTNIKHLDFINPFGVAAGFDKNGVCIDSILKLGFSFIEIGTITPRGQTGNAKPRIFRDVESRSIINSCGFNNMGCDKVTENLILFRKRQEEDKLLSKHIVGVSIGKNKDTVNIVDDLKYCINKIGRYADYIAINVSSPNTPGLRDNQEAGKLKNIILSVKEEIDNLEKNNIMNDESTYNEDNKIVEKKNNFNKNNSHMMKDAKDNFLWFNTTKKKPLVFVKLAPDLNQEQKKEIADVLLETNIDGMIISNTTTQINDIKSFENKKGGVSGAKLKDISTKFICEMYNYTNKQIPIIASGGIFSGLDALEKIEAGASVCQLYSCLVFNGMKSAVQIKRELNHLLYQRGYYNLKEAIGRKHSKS

Consider `C[N+](C)(C)CCCCNC(=O)[C@H]1C[C@H]2C(=O)N3CCC[C@H]3C(=O)N2[C@H]1c1cccc(OCCO)c1`, for which the z-score in assay [1] was -0.591; in [2], -0.682; in assay [3], -0.545; in [4], 0.129; in [5], 0.157; in [6], -0.901. Moreover, the z-score was -0.186 (inactive) in [7]; -0.0988 in assay [8]; -0.193 in [9]; -0.699 (inactive) in assay [10]; -2.49 in assay [11]; 1.43 (inactive) in [12]. The z-score in [13] is -1.12 (inactive); in assay [15], 0.628 (inactive); in [16] it was 0.647 (inactive); in assay [17], 0.66 (inactive); in [18], 0.629 (inactive); in assay [19], -0.951. In addition, the composite z-score in assay [14] was -30.8 (active); in [20], 0.261.

Regarding `C=CCNC(=O)[C@H]1[C@@H]2C(=O)O[C@@H](c3ccccc3)[C@@H](c3ccccc3)N2[C@@H](c2ccccc2OCCO)[C@]12C(=O)Nc1ccc(C#CCCO)cc12`, the z-score in assay [1] was 0.126; in assay [2], 1.04; in assay [3], -0.543; in assay [4], -2.03; in [5], -1.91; in [6], -0.651. Also, the z-score in assay [7] is -0.936 (inactive); in assay [8] it was -0.953; in assay [9], -0.31; in assay [10], -0.685 (inactive); in assay [11] it was -0.349; in assay [12] it was 1.22 (inactive). The z-score in assay [13] was -0.942 (inactive); in assay [15], 0.462 (inactive); in [16], 2.33 (inactive); in assay [17], -0.393 (inactive); in assay [18] it was -0.445 (inactive); in assay [19], -0.969. For the same compound, the composite z-score in assay [14] was 2.6 (inactive); in assay [20] it was 1.02.

Consider `COc1ccc(C#Cc2ccc3c(c2)[C@]2(C(=O)N3)[C@H](C(=O)Nc3nc4ccccc4s3)[C@H]3C(=O)O[C@H](c4ccccc4)[C@H](c4ccccc4)N3[C@@H]2c2ccc(O)cc2)cc1`, for which the z-score in assay [1] was -0.151; in assay [2], 0.341; in [3] it was 0.949; in assay [4] it was -0.561; in [5], -1.37; in assay [6], -3.71. The z-score in assay [7] was -0.298 (inactive); in assay [8], -1.02; in assay [9], -1.18; in assay [10] it was 0.279 (inactive); in assay [11], 1.2; in [12] it was 0.0338 (inactive). Further, the z-score in assay [13] was 0.283 (inactive); in assay [15], 0.145 (inactive); in assay [16], 1.15 (inactive); in assay [17] it was 0.237 (inactive); in assay [18], -0.0528 (inactive); in assay [19] it was 0.338. Also, the composite z-score in [14] is -2.08 (inactive); in assay [20], 0.065.

With `COCCCNC(=O)[C@@]1(C)c2ccccc2C(=O)N(C(C)C)[C@H]1c1ccc(CO)cc1`, the z-score in [1] is -0.276; in assay [2], -0.208; in [3], -0.51; in assay [4], 0.0651; in assay [5] it was 0.532; in assay [6], 0.043. Moreover, the z-score in assay [7] was 0.304 (inactive); in assay [8], 0.887; in assay [9], -0.441; in [10], 0.601 (inactive); in assay [11], -0.104; in assay [12] it was 0.836 (inactive). For the same compound, the z-score in [13] was -0.18 (inactive); in assay [15] it was 0.208 (inactive); in assay [16] it was 1.24 (inactive); in assay [17], 0.32 (inactive); in [18], -0.279 (inactive); in assay [19], -0.316. The composite z-score in [14] was 0.663 (inactive); in assay [20], 0.109.

`O=C1C2C=CC(C(O)CCc3ccccc3)N(Nc3ccccc3F)C2C(=O)N1c1ccccc1` (stereo not given): the z-score in assay [1] was -0.804; in [2], 0.255; in assay [3], -0.31; in [4], 0.596; in assay [5], -1.46; in assay [6], -0.257. Besides, the z-score in assay [7] is 0.377 (inactive); in assay [8] it was -0.448; in [9], -0.515; in assay [10], 0.387 (inactive); in [11], 0.0011; in [12], 0.14 (inactive). For the same compound, the z-score in assay [13] is 0.209 (inactive); in assay [15] it was 0.0083 (inactive); in assay [16], -0.253 (inactive); in [17], -0.837 (inactive); in [18], 0.0277 (inactive); in [19], 0.799. For the same compound, the composite z-score in assay [14] is -0.442 (inactive); in [20], 0.272.

In the case of `C[C@H]1C2[C@H](Cc3ccccc3)NC(=O)[C@]23C(=O)N[C@H](Cc2ccccc2)C(=O)N2CCC[C@H]2C(=O)NC/C=C\C/C=C/C3[C@@H]2O[C@]12C` (stereo not given in full), the z-score was 1.4 in [1]; 0.993 in assay [2]; 0.445 in assay [3]; 0.0625 in assay [4]; -0.0608 in assay [5]; 0.725 in assay [6]. Besides, the z-score was 0.736 (inactive) in [7]; -0.243 in [8]; -0.634 in [9]; 0.559 (inactive) in assay [10]; 0.696 in [11]; -1.96 (inactive) in assay [12]. Further, the z-score is 1.22 (inactive) in assay [13]; 1.01 (inactive) in [15]; -0.835 (inactive) in assay [16]; 1.11 (inactive) in [17]; -0.0988 (inactive) in [18]; 1.19 in assay [19]. Also, the composite z-score in assay [14] is -1.51 (inactive); in [20] it was 0.091.

`CC(C)N1C(=O)[C@@]2(Cc3ccccc31)c1ccccc1C(=O)N(Cc1ccccc1Cl)[C@H]2c1ccc(CO)cc1`: the z-score in assay [1] was 1.02; in assay [2], -0.24; in assay [3], -0.921; in [4], -1.58; in assay [5], -0.238; in [6] it was 0.407. The z-score in [7] was 0.111 (inactive); in assay [8], 0.115; in assay [9], -1.76; in assay [10], 0.458 (inactive); in assay [11], 1.07; in assay [12] it was -1.87 (inactive). Further, the z-score is 0.845 (inactive) in [13]; 0.31 (inactive) in assay [15]; -1.6 (inactive) in assay [16]; 0.344 (inactive) in assay [17]; 0.659 (inactive) in assay [18]; 1.32 in assay [19]. Further, the composite z-score is -4.26 (inactive) in assay [14] and 0.257 in assay [20].

As to `COc1cc2c(cc1OC)CN(C(=O)[C@@H]1[C@H]3C(=O)O[C@H](c4ccccc4)[C@H](c4ccccc4)N3[C@H](c3ccccc3OCCO)[C@@]13C(=O)Nc1ccc(C#CCCO)cc13)CC2`, the z-score is 1.26 in assay [1]; 0.784 in assay [2]; 0.665 in assay [3]; -0.777 in assay [4]; -0.803 in [5]; 0.453 in assay [6]. The z-score in assay [7] is 1.2 (inactive); in [8], -1.21; in assay [9] it was -0.107; in [10], 1.28 (inactive); in assay [11], 0.0986; in assay [12], 1.28 (inactive). Besides, the z-score is -0.0469 (inactive) in assay [13]; 2.35 (inactive) in assay [15]; 1.98 (inactive) in assay [16]; 0.158 (inactive) in [17]; 0.793 (inactive) in [18]; 0.43 in assay [19]. For the same compound, the values for the composite z-score in assay [14] and in [20] were 0.379 (inactive) and 0.271, respectively.
